Results as given in publication PMC11062922 (Nature Chemical Biology, 2023).
Where two headings read alike, the source gives them in different places.

How the values were obtained:
Settings in all cases: read-out: apparent Kd, n = 1
SLK = system: SLK
STK10 = system: STK10
TBK1 = system: TBK1
[1] = compound concentrations:100 nM and 1000 nM (sheet 'Lestaurtinib' of Supplementary Table 1),run:Lestaurtinib_02566_R3,Plate:MR014
[2] = compound concentrations:100 nM and 1000 nM (sheet 'Lestaurtinib' of Supplementary Table 1),run:Lestaurtinib_02572_R3,Plate:MR015
[3] = compound concentrations:100 nM and 1000 nM (sheet 'Lestaurtinib' of Supplementary Table 1),run:Lestaurtinib_02577_R3,Plate:MR016
[4] = compound concentrations:100 nM and 1000 nM (sheet 'Lestaurtinib' of Supplementary Table 1),run:Lestaurtinib_02584_R3,Plate:MR017
[5] = compound concentrations:100 nM and 1000 nM (sheet 'Lestaurtinib' of Supplementary Table 1),run:Lestaurtinib_02601_R1,Plate:MR018
[6] = compound concentrations:100 nM and 1000 nM (sheet 'Lestaurtinib' of Supplementary Table 1),run:Lestaurtinib_02624_R2,Plate:MR020
[7] = compound concentrations:100 nM and 1000 nM (sheet 'Lestaurtinib' of Supplementary Table 1),run:Lestaurtinib_02741_R3,Plate:MR023
[8] = compound concentrations:100 nM and 1000 nM (sheet 'Lestaurtinib' of Supplementary Table 1),run:Lestaurtinib_02748_R2,Plate:MR024
[9] = compound concentrations:100 nM and 1000 nM (sheet 'Lestaurtinib' of Supplementary Table 1),run:Lestaurtinib_02765_R1,Plate:MR026
[10] = compound concentrations:100 nM and 1000 nM (sheet 'Lestaurtinib' of Supplementary Table 1),run:Lestaurtinib_02765_R2,Plate:MR026
[11] = compound concentrations:100 nM and 1000 nM (sheet 'Lestaurtinib' of Supplementary Table 1),run:Lestaurtinib_02766_R2,Plate:MR027
[12] = compound concentrations:100 nM and 1000 nM (sheet 'Lestaurtinib' of Supplementary Table 1),run:Lestaurtinib_02768_R1,Plate:MR028
[13] = compound concentrations:100 nM and 1000 nM (sheet 'Lestaurtinib' of Supplementary Table 1),run:Lestaurtinib_02795_R1,Plate:MR022
[14] = compound concentrations:100 nM and 1000 nM (sheet 'Lestaurtinib' of Supplementary Table 1),run:Lestaurtinib_02795_R2,Plate:MR022
[15] = compound concentrations:100 nM and 1000 nM (sheet 'Lestaurtinib' of Supplementary Table 1),run:Lestaurtinib_02802_R1,Plate:MR029
[16] = compound concentrations:100 nM and 1000 nM (sheet 'Lestaurtinib' of Supplementary Table 1),run:Lestaurtinib_03252_R2,Plate:MR032
[17] = compound concentrations:100 nM and 1000 nM (sheet 'Lestaurtinib' of Supplementary Table 1),run:Lestaurtinib_03260_R1,Plate:MR033
[18] = compound concentrations:100 nM and 1000 nM (sheet 'Lestaurtinib' of Supplementary Table 1),run:Lestaurtinib_03260_R2,Plate:MR033
[19] = compound concentrations:100 nM and 1000 nM (sheet 'Lestaurtinib' of Supplementary Table 1),run:Lestaurtinib_02339_R2,Plate:MR001
[20] = compound concentrations:100 nM and 1000 nM (sheet 'Lestaurtinib' of Supplementary Table 1),run:Lestaurtinib_02364_R3,Plate:MR002

## Lestaurtinib
SLK; compound concentrations:100 nM and 1000 nM (sheet 'Lestaurtinib' of Supplementary Table 1),run:Lestaurtinib_02496_R2,Plate:MR013
  potency estimated from few doses: 1310 nM
SLK; compound concentrations:100 nM and 1000 nM (sheet 'Lestaurtinib' of Supplementary Table 1),run:Lestaurtinib_02496_R3,Plate:MR013
  potency estimated from few doses: 1620 nM
SLK; [1]
  potency estimated from few doses: 1130 nM
SLK; [2]
  potency estimated from few doses: 1790 nM
SLK; compound concentrations:100 nM and 1000 nM (sheet 'Lestaurtinib' of Supplementary Table 1),run:Lestaurtinib_02577_R2,Plate:MR016
  potency estimated from few doses: 1320 nM
SLK; [3]
  potency estimated from few doses: 997 nM
SLK; compound concentrations:100 nM and 1000 nM (sheet 'Lestaurtinib' of Supplementary Table 1),run:Lestaurtinib_02584_R2,Plate:MR017
  potency estimated from few doses: 1320 nM
SLK; [4]
  potency estimated from few doses: 1580 nM
SLK; [5]
  potency estimated from few doses: 1760 nM
SLK; compound concentrations:100 nM and 1000 nM (sheet 'Lestaurtinib' of Supplementary Table 1),run:Lestaurtinib_02601_R3,Plate:MR018
  potency estimated from few doses: 1400 nM
SLK; compound concentrations:100 nM and 1000 nM (sheet 'Lestaurtinib' of Supplementary Table 1),run:Lestaurtinib_02606_R2,Plate:MR019
  potency estimated from few doses: 1320 nM
SLK; compound concentrations:100 nM and 1000 nM (sheet 'Lestaurtinib' of Supplementary Table 1),run:Lestaurtinib_02624_R1,Plate:MR020
  potency estimated from few doses: 1810 nM
SLK; [6]
  potency estimated from few doses: 1130 nM
SLK; [7]
  potency estimated from few doses: 1440 nM
SLK; [8]
  potency estimated from few doses: 1330 nM
SLK; compound concentrations:100 nM and 1000 nM (sheet 'Lestaurtinib' of Supplementary Table 1),run:Lestaurtinib_02752_R3,Plate:MR025
  potency estimated from few doses: 1330 nM
SLK; [9]
  potency estimated from few doses: 1320 nM
SLK; [10]
  potency estimated from few doses: 1130 nM
SLK; [11]
  potency estimated from few doses: 1150 nM
SLK; [12]
  potency estimated from few doses: 1300 nM
SLK; compound concentrations:100 nM and 1000 nM (sheet 'Lestaurtinib' of Supplementary Table 1),run:Lestaurtinib_02768_R2,Plate:MR028
  potency estimated from few doses: 1400 nM
SLK; [13]
  potency estimated from few doses: 1610 nM
SLK; [14]
  potency estimated from few doses: 1360 nM
SLK; compound concentrations:100 nM and 1000 nM (sheet 'Lestaurtinib' of Supplementary Table 1),run:Lestaurtinib_02795_R3,Plate:MR022
  potency estimated from few doses: 1530 nM
SLK; [15]
  potency estimated from few doses: 1150 nM
SLK; compound concentrations:100 nM and 1000 nM (sheet 'Lestaurtinib' of Supplementary Table 1),run:Lestaurtinib_02802_R2,Plate:MR029
  potency estimated from few doses: 964 nM
SLK; compound concentrations:100 nM and 1000 nM (sheet 'Lestaurtinib' of Supplementary Table 1),run:Lestaurtinib_02802_R3,Plate:MR029
  potency estimated from few doses: 1350 nM
SLK; compound concentrations:100 nM and 1000 nM (sheet 'Lestaurtinib' of Supplementary Table 1),run:Lestaurtinib_03172_R2,Plate:MR031
  potency estimated from few doses: 1460 nM
SLK; compound concentrations:100 nM and 1000 nM (sheet 'Lestaurtinib' of Supplementary Table 1),run:Lestaurtinib_03172_R3,Plate:MR031
  potency estimated from few doses: 914 nM
SLK; compound concentrations:100 nM and 1000 nM (sheet 'Lestaurtinib' of Supplementary Table 1),run:Lestaurtinib_03252_R1,Plate:MR032
  potency estimated from few doses: 1350 nM
SLK; [16]
  potency estimated from few doses: 1400 nM
SLK; [17]
  potency estimated from few doses: 1930 nM
SLK; [18]
  potency estimated from few doses: 1930 nM
SLK; compound concentrations:100 nM and 1000 nM (sheet 'Lestaurtinib' of Supplementary Table 1),run:Lestaurtinib_03260_R3,Plate:MR033
  potency estimated from few doses: 1310 nM
STK10; compound concentrations:100 nM and 1000 nM (sheet 'Lestaurtinib' of Supplementary Table 1),run:Lestaurtinib_02339_R1,Plate:MR001
  potency estimated from few doses: 179 nM
STK10; [19]
  potency estimated from few doses: 158 nM
STK10; compound concentrations:100 nM and 1000 nM (sheet 'Lestaurtinib' of Supplementary Table 1),run:Lestaurtinib_02339_R3,Plate:MR001
  potency estimated from few doses: 80.5 nM
STK10; compound concentrations:100 nM and 1000 nM (sheet 'Lestaurtinib' of Supplementary Table 1),run:Lestaurtinib_02364_R2,Plate:MR002
  potency estimated from few doses: 140 nM
STK10; [20]
  potency estimated from few doses: 142 nM
STK10; compound concentrations:100 nM and 1000 nM (sheet 'Lestaurtinib' of Supplementary Table 1),run:Lestaurtinib_02367_R3,Plate:MR003
  potency estimated from few doses: 144 nM
STK10; compound concentrations:100 nM and 1000 nM (sheet 'Lestaurtinib' of Supplementary Table 1),run:Lestaurtinib_02407_R1,Plate:MR005
  potency estimated from few doses: 113 nM
STK10; compound concentrations:100 nM and 1000 nM (sheet 'Lestaurtinib' of Supplementary Table 1),run:Lestaurtinib_02422_R1,Plate:MR006
  potency estimated from few doses: 162 nM
STK10; compound concentrations:100 nM and 1000 nM (sheet 'Lestaurtinib' of Supplementary Table 1),run:Lestaurtinib_02422_R2,Plate:MR006
  potency estimated from few doses: 47 nM
STK10; compound concentrations:100 nM and 1000 nM (sheet 'Lestaurtinib' of Supplementary Table 1),run:Lestaurtinib_02437_R1,Plate:MR007
  potency estimated from few doses: 142 nM
STK10; compound concentrations:100 nM and 1000 nM (sheet 'Lestaurtinib' of Supplementary Table 1),run:Lestaurtinib_02437_R3,Plate:MR007
  potency estimated from few doses: 18.2 nM
STK10; compound concentrations:100 nM and 1000 nM (sheet 'Lestaurtinib' of Supplementary Table 1),run:Lestaurtinib_02438_R2,Plate:MR008
  potency estimated from few doses: 137 nM
STK10; compound concentrations:100 nM and 1000 nM (sheet 'Lestaurtinib' of Supplementary Table 1),run:Lestaurtinib_02443_R1,Plate:MR009
  potency estimated from few doses: 141 nM
STK10; compound concentrations:100 nM and 1000 nM (sheet 'Lestaurtinib' of Supplementary Table 1),run:Lestaurtinib_02443_R3,Plate:MR009
  potency estimated from few doses: 154 nM
STK10; compound concentrations:100 nM and 1000 nM (sheet 'Lestaurtinib' of Supplementary Table 1),run:Lestaurtinib_02473_R2,Plate:MR010
  potency estimated from few doses: 140 nM
STK10; compound concentrations:100 nM and 1000 nM (sheet 'Lestaurtinib' of Supplementary Table 1),run:Lestaurtinib_02482_R1,Plate:MR011
  potency estimated from few doses: 131 nM
STK10; compound concentrations:100 nM and 1000 nM (sheet 'Lestaurtinib' of Supplementary Table 1),run:Lestaurtinib_02482_R2,Plate:MR011
  potency estimated from few doses: 157 nM
STK10; compound concentrations:100 nM and 1000 nM (sheet 'Lestaurtinib' of Supplementary Table 1),run:Lestaurtinib_02482_R3,Plate:MR011
  potency estimated from few doses: 136 nM
STK10; compound concentrations:100 nM and 1000 nM (sheet 'Lestaurtinib' of Supplementary Table 1),run:Lestaurtinib_02487_R3,Plate:MR012
  potency estimated from few doses: 163 nM
STK10; compound concentrations:100 nM and 1000 nM (sheet 'Lestaurtinib' of Supplementary Table 1),run:Lestaurtinib_02566_R2,Plate:MR014
  potency estimated from few doses: 144 nM
STK10; [1]
  potency estimated from few doses: 135 nM
STK10; [2]
  potency estimated from few doses: 157 nM
STK10; [3]
  potency estimated from few doses: 181 nM
STK10; [4]
  potency estimated from few doses: 179 nM
STK10; [5]
  potency estimated from few doses: 137 nM
STK10; compound concentrations:100 nM and 1000 nM (sheet 'Lestaurtinib' of Supplementary Table 1),run:Lestaurtinib_02601_R2,Plate:MR018
  potency estimated from few doses: 167 nM
STK10; compound concentrations:100 nM and 1000 nM (sheet 'Lestaurtinib' of Supplementary Table 1),run:Lestaurtinib_02606_R1,Plate:MR019
  potency estimated from few doses: 135 nM
STK10; compound concentrations:100 nM and 1000 nM (sheet 'Lestaurtinib' of Supplementary Table 1),run:Lestaurtinib_02606_R3,Plate:MR019
  potency estimated from few doses: 144 nM
STK10; [6]
  potency estimated from few doses: 137 nM
STK10; compound concentrations:100 nM and 1000 nM (sheet 'Lestaurtinib' of Supplementary Table 1),run:Lestaurtinib_02624_R3,Plate:MR020
  potency estimated from few doses: 115 nM
STK10; compound concentrations:100 nM and 1000 nM (sheet 'Lestaurtinib' of Supplementary Table 1),run:Lestaurtinib_02724_R2,Plate:MR021
  potency estimated from few doses: 121 nM
STK10; compound concentrations:100 nM and 1000 nM (sheet 'Lestaurtinib' of Supplementary Table 1),run:Lestaurtinib_02741_R2,Plate:MR023
  potency estimated from few doses: 134 nM
STK10; [7]
  potency estimated from few doses: 140 nM
STK10; compound concentrations:100 nM and 1000 nM (sheet 'Lestaurtinib' of Supplementary Table 1),run:Lestaurtinib_02748_R1,Plate:MR024
  potency estimated from few doses: 157 nM
STK10; [8]
  potency estimated from few doses: 153 nM
STK10; compound concentrations:100 nM and 1000 nM (sheet 'Lestaurtinib' of Supplementary Table 1),run:Lestaurtinib_02748_R3,Plate:MR024
  potency estimated from few doses: 115 nM
STK10; compound concentrations:100 nM and 1000 nM (sheet 'Lestaurtinib' of Supplementary Table 1),run:Lestaurtinib_02752_R1,Plate:MR025
  potency estimated from few doses: 124 nM
STK10; compound concentrations:100 nM and 1000 nM (sheet 'Lestaurtinib' of Supplementary Table 1),run:Lestaurtinib_02752_R2,Plate:MR025
  potency estimated from few doses: 141 nM
STK10; [9]
  potency estimated from few doses: 97 nM
STK10; [10]
  potency estimated from few doses: 132 nM
STK10; [11]
  potency estimated from few doses: 93.1 nM
STK10; compound concentrations:100 nM and 1000 nM (sheet 'Lestaurtinib' of Supplementary Table 1),run:Lestaurtinib_02766_R3,Plate:MR027
  potency estimated from few doses: 137 nM
STK10; [12]
  potency estimated from few doses: 115 nM
STK10; compound concentrations:100 nM and 1000 nM (sheet 'Lestaurtinib' of Supplementary Table 1),run:Lestaurtinib_02768_R3,Plate:MR028
  potency estimated from few doses: 133 nM
STK10; [13]
  potency estimated from few doses: 134 nM
STK10; [14]
  potency estimated from few doses: 130 nM
STK10; [15]
  potency estimated from few doses: 113 nM
STK10; compound concentrations:100 nM and 1000 nM (sheet 'Lestaurtinib' of Supplementary Table 1),run:Lestaurtinib_02896_R2,Plate:MR030
  potency estimated from few doses: 142 nM
STK10; [16]
  potency estimated from few doses: 74.5 nM
STK10; [17]
  potency estimated from few doses: 228 nM
STK10; [18]
  potency estimated from few doses: 211 nM
TBK1; [19]
  potency estimated from few doses: 822 nM
TBK1; [20]
  potency estimated from few doses: 1610 nM
TBK1; compound concentrations:100 nM and 1000 nM (sheet 'Lestaurtinib' of Supplementary Table 1),run:Lestaurtinib_02381_R1,Plate:MR004
  potency estimated from few doses: 1350 nM
TBK1; compound concentrations:100 nM and 1000 nM (sheet 'Lestaurtinib' of Supplementary Table 1),run:Lestaurtinib_02381_R2,Plate:MR004
  potency estimated from few doses: 1600 nM
